ChEMBL document CHEMBL4513146, “CO-ADD screening of Karazin Kharkiv National University (Ukraine) compounds”
Results with a measured potency or affinity are listed apart.

Assays:
Klebsiella pneumoniae = details: Concentration 32 ug.mL-1;; ASSAY_TEST Inhibition of Bacterial Growth; detection method Absorption (OD600); MEDIA CAMHB; plate type 384well; NBS; CORNING #3640; time 18 hr
Candida albicans = details: Concentration 32 ug.mL-1; ASSAY_TEST Inhibition of Fungal Growth; detection method Absorption (OD530)
Cryptococcus neoformans = details: Concentration 32 ug.mL-1; ASSAY_TEST Inhibition of Fungal Growth; detection method Resazurin; Absorption (OD600-OD570); plate type 384well; NBS; CORNING #3640

Row | SMILES | Inhibition (Klebsiella pneumoniae) [%] | Inhibition (Candida albicans) [%] | Inhibition (Cryptococcus neoformans) [%]
1 | COc1ccccc1-n1ccn2c(SCC(=O)NCc3ccc(Cl)cc3)nnc2c1=O | 9.61 | 4.77 | -6.31
2 | O=C(Cn1nc2ccc(C(=O)NCc3ccccc3)cn2c1=O)Nc1ccc(Br)cc1 | -0.54 | 2.27 | -19.25
3 | O=S(=O)(c1ccc2nncn2c1)N(Cc1ccccc1F)c1ccc(F)c(F)c1 | -0.52 | 1.44 | -2.71
4 | Cc1ccc(NC(=O)Cn2nc3ccc(-c4ccccc4)nn3c2=O)cc1 | 0.91 | 16.23 | -12.72
5 | Cc1c(Cl)cccc1-n1ccn2c(=O)n(Cc3cccc(Cl)c3)nc2c1=O | 5.86 | 2.56 | -15.28
6 | Cc1cc(C)c(NC(=O)Cn2nc3c(N4CCN(c5ccccc5)CC4)nccn3c2=O)c(C)c1 | 10.19 | 11.4 | -7.74
7 | Cc1ccc(-c2ccc3nnc(CCC(=O)NCc4cccc(Br)c4)n3n2)cc1C | -2.24 | 4.88 | -4.39
8 | Cc1ccc(NC(=O)c2ccc3nnc(SCC(=O)Nc4ccc(F)cc4)n3c2)cc1 | 0.72 | 4.31 | -5.93
9 | Cc1c(Cl)cccc1-n1ccn2c(=S)[nH]nc2c1=O | 8.12 | 2.5 | -13.36
10 | COc1cc(OC)c(NC(=O)Cn2nc3ccc(SC4CCCCC4)nn3c2=O)cc1Cl | 10.6 | 29.07 | -6.25
11 | CCOc1ccccc1NC(=O)Cn1nc2c3cc(-c4ccc(Cl)cc4)nn3ccn2c1=O | 12.1 | 2.9 | -13.93
12 | COc1ccc(C(=O)CSc2nnc3c(=O)n(-c4ccc(Br)cc4)ccn23)cc1 | 6.12 | 4.09 | -7.3
13 | CCCCc1ccc(NC(=O)CSc2nc3ccccc3n3c(C(C)C)nnc23)cc1 | 2.68 | 2.13 | -2.44
14 | COc1ccc(NC(=O)Cn2nc3c(Oc4cccc(OC)c4)nccn3c2=O)cc1 | 3.68 | 3.75 | -7.1
15 | O=C(Cn1nc2ccc(-c3ccccc3)nn2c1=O)NC1CCCCC1 | 16.29 | 0.48 | -16.53
16 | Cc1ccc(C)c(CSc2nnc3c(=O)n(-c4ccc(Br)cc4)ccn23)c1 | 7.74 | 3.39 | -4.05
17 | Cc1cc2nn(CC(=O)Nc3cc(F)ccc3F)c(=O)n2c(Nc2ccc(F)c(C)c2)n1 | 12.97 | 1.83 | -3.72
18 | CCOC(=O)c1ccccc1NC(=O)Cn1nc2ccc(C(=O)Nc3ccc(OC)cc3)cn2c1=O | -1.54 | 25.24 | -9.29
19 | COc1ccccc1-n1ccn2c(SCc3ccc(C)cc3)nnc2c1=O | 5.79 | 2.57 | -9.44
20 | Cc1ccc(Sc2nccn3c(=O)n(CC(=O)Nc4ccc(C)cc4Br)nc23)c(C)c1 | 10.73 | 2.86 | -20.37
21 | Cc1cc(C)cc(NC(=O)Cn2nc3ccc(SC(C)(C)C)nn3c2=O)c1 | 7.43 | 7 | -18.29
22 | COc1ccccc1-n1ccn2c(SCc3ccccc3Cl)nnc2c1=O | 10.5 | 2.3 | -11.71
23 | CCCN(C)c1nccn2c(=O)n(CC(=O)Nc3cccc(SC)c3)nc12 | 8.64 | 8.61 | -6.21
24 | Cc1ccc(NC(=O)Cn2nc3c(SC4CCCCC4)nccn3c2=O)c(Br)c1 | 3.74 | 0.73 | -7.42
25 | COc1cc(OC)c(NC(=O)Cn2nc3c(SC4CCCCC4)nccn3c2=O)cc1Cl | 9.62 | 7.28 | -20.84
26 | Cc1oc(-c2ccccc2)nc1CSc1nc2ccccc2n2c(C)nnc12 | 7.15 | 9.66 | -6.62
27 | Cc1ccc(-c2ccc3nn(CC(=O)N4CCN(c5ccc(F)cc5)CC4)c(=O)n3n2)cc1C | 1.03 | 7.38 | -10.89
28 | CSc1cccc(NC(=O)Cn2nc3c(N4CCCC(C)C4)nccn3c2=O)c1 (stereo not given) | 8.54 | 6.43 | -37.15
29 | COc1ccc(CNC(=O)Cn2nc3c(Oc4cccc(C)c4C)nccn3c2=O)cc1 | 3.56 | -0.71 | -3.17
30 | Cc1nnc2ccc(S(=O)(=O)N(Cc3ccccc3F)c3ccc(F)cc3)cn12 | 5.62 | 1.21 | -9.05
